Each structure is given as a SMILES string. Results filed as inconclusive are left out. Some compounds were tested as several samples or in several runs, with calls that do not always agree. A number with no mark means an inactive call. Active and inactive are the calls of the source. Calls follow the shape of the dose curve; as a rule, active = well fitted inhibition curve with a large enough effect; inconclusive = small, poorly fitted or top-dose-only effect; inactive = flat fitted curve, though single readings scatter.

Test [1] has as its system CRL-7250. In words: Cytotoxic Profiling of Annotated Libraries Using Quantitative High-Throughput Screening (AID 1296008). Also: potency is read from the fitted curve at half-maximal effect. As to max response: % is scaled to controls: 0 for no effect and ±100 for the full control effect. To be noted: Five cell lines viability, CellTiter-Glo ATP luminescence, 48-72 h; max response: hits give low values. In short, it runs like this:
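Cells exposed to compounds for 48 or 72 hr at 37 degrees Celsius. Viability read as ATP-coupled luminescence with CellTiter-Glo after 10 min at room temperature.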
Background: In ATP-based viability assays light output follows the ATP content of the culture.

For test [2], the system named is Dd2. Description: qHTS profiling for inhibitors of Plasmodium falciparum proliferation (AID 504749).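 Also: 0% = DMSO vehicle and full inhibition = artemisinin control.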 To be noted: P. falciparum in erythrocytes, SYBR Green DNA, 72 h; series mostly up to 28.7 µM. In short, it runs like this: (§1)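 P. falciparum-infected erythrocytes (0.3% parasitemia, 2.5% hematocrit) incubated with compound 72 h at 37 C, 5% CO2. Parasite DNA detected by SYBR Green after lysis, overnight at room temperature; normalised to 0.29 uM artemisinin and DMSO.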
On the technique in general: In qHTS, concentration-response curves come from the screen itself.

Test [3] relates to ECU. The description is as above. To be noted: P. falciparum in erythrocytes, SYBR Green DNA, 72 h; series mostly up to 28.7 µM. In short, it runs like this:
as §1

Test [4] deals with FAB9. The description is as above. To be noted: P. falciparum in erythrocytes, SYBR Green DNA, 72 h; series mostly up to 28.7 µM. The gist of the method:
as §1

The subject of test [5] is GB4. The test is described as above. As to conditions: P. falciparum in erythrocytes, SYBR Green DNA, 72 h; series mostly up to 28.7 µM. In short, it runs like this: as §1
Test [6] has as its system HB3. Described as above. To be noted: P. falciparum in erythrocytes, SYBR Green DNA, 72 h; series mostly up to 28.7 µM. The gist of the method:
as §1

Test [7] has as its system ICS. The test is described as above. To be noted: P. falciparum in erythrocytes, SYBR Green DNA, 72 h; series mostly up to 28.7 µM. The gist of the method: as §1
In test [8] the test system is JCK. The test is described as above. As to conditions: P. falciparum in erythrocytes, SYBR Green DNA, 72 h; series mostly up to 28.7 µM. In short, it runs like this: as §1
Test [9] deals with N140. The description is as above. As to conditions: P. falciparum in erythrocytes, SYBR Green DNA, 72 h; series mostly up to 28.7 µM. The gist of the method:
as §1

For test [10], the system named is P93_24. The description is as above. To be noted: P. falciparum in erythrocytes, SYBR Green DNA, 72 h; series mostly up to 28.7 µM. In short, it runs like this: as §1
The test system of test [11] is P94_40. The test is described as above. As to conditions: P. falciparum in erythrocytes, SYBR Green DNA, 72 h; series mostly up to 28.7 µM. The gist of the method:
as §1

The subject of test [12] is PAD. The description is as above. To be noted: P. falciparum in erythrocytes, SYBR Green DNA, 72 h; series mostly up to 28.7 µM. In short, it runs like this: as §1
Test [13] has as its system PC15. Described as above. As to conditions: P. falciparum in erythrocytes, SYBR Green DNA, 72 h; series mostly up to 28.7 µM. In short, it runs like this:
as §1

Test [14] has as its system PC26. Described as above. To be noted: P. falciparum in erythrocytes, SYBR Green DNA, 72 h; series mostly up to 28.7 µM. In short, it runs like this:
as §1

Test [15] deals with PC49. The description is as above. As to conditions: P. falciparum in erythrocytes, SYBR Green DNA, 72 h; series mostly up to 28.7 µM. In short, it runs like this: as §1
Test [16] deals with SC27B. The test is described as above. As to conditions: P. falciparum in erythrocytes, SYBR Green DNA, 72 h; series mostly up to 28.7 µM. In short, it runs like this:
as §1

In test [17] the test system is TAB109. The description is as above. To be noted: P. falciparum in erythrocytes, SYBR Green DNA, 72 h; series mostly up to 28.7 µM. The gist of the method:
as §1

Test [18] deals with TAB113. Described as above. As to conditions: P. falciparum in erythrocytes, SYBR Green DNA, 72 h; series mostly up to 28.7 µM. In short, it runs like this:
as §1

The test system of test [19] is TAB165. The description is as above. To be noted: P. falciparum in erythrocytes, SYBR Green DNA, 72 h; series mostly up to 28.7 µM. The gist of the method:
as §1

The test system of test [20] is W2. The test is described as above. As to conditions: P. falciparum in erythrocytes, SYBR Green DNA, 72 h; series mostly up to 28.7 µM. The gist of the method:
as §1
Also: nearly all actives have a fitted effect of over 60% in size.

With `C(=C\c1ccccc1)/CN1CCN(C(c2ccccc2)c2ccccc2)CC1`, in test [1], the result was inactive.
As for `COc1cc(Cc2cnc(N)nc2N)cc(OC)c1OC`, the call in test [1] was inactive.
On to `C[N+](C)(C)CCOC(=O)CCC(=O)OCC[N+](C)(C)C`, for which the Potency entry in test [2], in [3], in test [4], in test [5], in [6] and in [7] was “inactive” in each case. Also, the Potency result in test [8], in test [9], in [10], in test [11], in test [12] and in test [13] was “inactive” throughout. For the same compound, the Potency entry in test [14], in test [15], in test [16], in test [17], in [18] and in [19] was “inactive” each time. Also, the Potency result in test [20] was “inactive”. Besides, the max response in [1] was 1.65%.
For `CCN(CC)CC(=O)Nc1c(C)cccc1C`, the Potency entry in test [2], in test [3], in test [4], in [5], in [6] and in [7] was “inactive” throughout. Moreover, the Potency entry in test [8], in [9], in test [10], in test [11], in [12] and in test [13] was “inactive” in each case. Further, the Potency entry in test [14], in [15], in [16], in test [17], in [18] and in [19] was “inactive” each time. In addition, the Potency entry in [20] is “inactive”. Moreover, the max response in [1] was -12.2%.
With `CO[C@@]1(NC(=O)CSCC#N)C(=O)N2C(C(=O)O)=C(CSc3nnnn3C)CS[C@@H]21`, in [1], the max response is 2.03%.
For the compound `c1cnc(N2CCN(Cc3ccc4c(c3)OCO4)CC2)nc1`, the Potency result in [2], in test [3], in [4], in test [5], in [6] and in [7] was “inactive” throughout. The Potency result in test [8], in test [9], in test [10], in [11], in test [12] and in [13] was “inactive” throughout. Also, the Potency entry in test [14], in test [15], in [16], in test [17], in test [18] and in [19] was “inactive” each time. In addition, the Potency result in test [20] is “inactive”. In [1], the max response is -1.35%.
In the case of `CCCCOCCOCCOCc1cc2c(cc1CCC)OCO2`, the Potency result in test [2], in test [3], in test [4], in test [5], in test [6] and in test [7] was “inactive” each time. Moreover, the Potency result in test [8], in test [9], in [10], in test [11], in [12] and in test [13] was “inactive” throughout. Moreover, the Potency result in test [14], in test [15], in test [16], in [17], in [18] and in [19] was “inactive” each time. Moreover, in test [20], the Potency entry was “inactive”. The Potency in test [1] was 61.8 µM (active). Also, in test [1], the max response is 0.375%.
Regarding `CCCNC(C)C(=O)Nc1ccccc1C` (stereo unspecified), the max response in test [1] is -2.89%.
Take `CC(=O)[C@@]1(O)CC[C@H]2[C@@H]3CCC4=CC(=O)CC[C@]4(C)[C@H]3CC[C@@]21C`: the Potency result in test [2], in [3], in test [4], in test [5], in test [6] and in [7] was “inactive” throughout. The Potency entry in [8], in test [9], in [10], in [11], in test [12] and in [13] was “inactive” each time. In addition, the Potency result in test [14], in test [15], in [16], in test [17], in test [18] and in test [19] was “inactive” in each case. Further, the Potency result in test [20] is “inactive”. The call in test [1] was inactive.
Regarding `CN=C(NC#N)NCCSCc1nc[nH]c1C`, the Potency result in test [2], in test [3], in test [4], in test [5], in test [6] and in test [7] was “inactive” in each case. Besides, the Potency result in test [8], in [9], in [10], in [11], in test [12] and in [13] was “inactive” throughout. Moreover, the Potency result in [14], in [15], in test [16], in test [17], in test [18] and in test [19] was “inactive” in each case. In addition, the Potency result in test [20] was “inactive”. In addition, the outcome in [1] was inactive.
Turning to `CC(C)(C)NCC(O)c1cc(O)cc(O)c1` (stereo unspecified), in test [1], the max response is -15.1%.
As to `O=C(O)CP(=O)(O)O`, the Potency entry in test [2], in test [3], in test [4], in test [5], in test [6] and in test [7] was “inactive” each time. Besides, the Potency entry in [8], in test [9], in [10], in test [11], in [12] and in [13] was “inactive” throughout. In addition, the Potency result in test [14], in test [15], in test [16], in test [17], in test [18] and in [19] was “inactive” in each case. Moreover, the max response in test [1] is -7.2%.
On to `CCc1c(C)[nH]c2c1C(=O)C(CN1CCOCC1)CC2` (stereo unspecified), for which the compound was classed as inactive in test [1].
Regarding `COc1ccc2c(c1OC)C(=O)O[C@@H]2[C@H]1c2c(cc3c(c2OC)OCO3)CCN1C`, the max response in test [1] was 4.94%.
Turning to `C[N+](C)(C)CCOC(N)=O`, the Potency entry in [2], in test [3], in [4], in test [5], in test [6] and in test [7] was “inactive” throughout. The Potency entry in test [8], in test [9], in test [10], in test [11], in test [12] and in test [13] was “inactive” each time. Besides, the Potency result in [14], in test [15], in test [16], in [17], in test [18] and in test [19] was “inactive” throughout. Also, the Potency result in test [20] is “inactive”. Moreover, the max response in test [1] was 1.41%.
With `C[C@@H](O)[C@H]1C(=O)N2C(C(=O)O)=C(SCCN=CN)C[C@H]12`, the max response in test [1] was -15.5%.
Take `c1ccc2c(c1)CCCC2C1=NCCN1` (stereo unspecified): the max response in [1] is 0.704%.
The same measure, in the same setting: the result for `CC(=O)OC(C)C[N+](C)(C)C` (stereo unspecified) reads 1.65%.
Consider `CCCCCN(CCCCC)C(=O)C(CCC(=O)O)NC(=O)c1ccc(Cl)c(Cl)c1` (stereo unspecified), for which the Potency result in test [2], in [3], in test [4], in [5], in test [6] and in test [7] was “inactive” throughout. Moreover, the Potency entry in test [8], in [9], in test [10], in test [11], in [12] and in test [13] was “inactive” throughout. The Potency entry in test [14], in [15], in test [16], in test [17], in test [18] and in [19] was “inactive” each time. For the same compound, in test [20], the Potency entry is “inactive”. The max response in test [1] is -3.52%.
On to `C[C@]12CC[C@@H]3c4ccc(O)cc4C[C@@H](CCCCCCCCCS(=O)CCCC(F)(F)C(F)(F)F)[C@H]3[C@@H]1CC[C@@H]2O` (stereo partly specified), for which, in [1], the max response is -49.4%.

The values are drawn from PubChem BioAssay (NCATS).
